Anthrax LF inh2 – blocks Bacillus anthracis lethal factor protease | multiplex microsphere protease cleavage assay, LF | inhibition, % at 10 µM | actives 0.12% (n = 360,000) | AID 588501
Bead autofluor – flagged as autofluorescent in microsphere protease counterscreen. compound autofluorescence counterscreen, microsphere flow cytometry; active compounds read high. actives 3.1% (n = 360,000). fluorescence intensity (no concentration beside the values). AID 624483; in the data active = fluorescence intensity above about 16000; inconclusive = no clear call, values can overlap the other calls
BoNT-F LC inh – blocks Botulinum neurotoxin F light chain protease; Multiplex microsphere protease cleavage assay, flow cytometry; AID 588497; actives 0.22% (n = 360,000); inhibition, % at 10 µM; in the data active = inhibition above about 35%, passing the limit was not always enough; inconclusive = no clear call, values can overlap the other calls
BoNT A protease – inhibitors of Botulinum neurotoxin A light chain protease. multiplex microsphere protease substrate cleavage, flow cytometry. actives 0.17% (n = 360,000). inhibition, % at 10 µM. AID 588499
PriA SSB inh – K. pneumoniae PriA-SSBct interaction inhibition. AID 1272365. inhibition, % at 33 µM. actives 0.6% (n = 430,000). AlphaScreen SSBct-PriA binding, biotinylated peptide; in the data active = inhibition mostly above about 37%, no sharp cut-off; inactive = mostly below about 20%
Of the large screens only hits and unclear results are named; the others gave an inactive call; ! = a repeat was not active. In the library only some 3.1% were active in any assay of this set; here they are far more common. Rule as the data show it, unless noted: active = inhibition above about 30%; inconclusive = no clear call, values can overlap the other calls; inactive = below that.

CCCCCCCCCCS(=O)(=O)NN=Cc1ccc([N+](=O)[O-])cc1	none (no result: Anthrax LF inh2, Bead autofluor, BoNT-F LC inh, BoNT A protease)
COc1ccc(C2/C(=C(\O)c3cccc(OC)c3)C(=O)C(=O)N2c2ccccn2)cc1 (stereo not drawn)	Bead autofluor 23419, BoNT A protease inconclusive (no result: PriA SSB inh)
O=C(NC12CC3CC(CC(C3)C1)C2)C1CCCN1C(=O)NC1CCCCC1 (stereo not drawn)	none
Nc1nc(SCCN2C(=O)c3ccccc3C2=O)n[nH]1	Bead autofluor 18492, BoNT A protease inconclusive
CCc1cccc2sc(N(CCN3CCOCC3)C(=O)c3cc(C)n(CC)n3)nc12	none (no result: Anthrax LF inh2, Bead autofluor, BoNT-F LC inh, BoNT A protease)
C=CCc1cccc2cc(C(C)=O)c(=O)oc12	none (no result: Anthrax LF inh2, Bead autofluor, BoNT-F LC inh, BoNT A protease)
CCC(=NCc1cccnc1)c1c(O)n(-c2ccccc2C)c(=O)[nH]c1=O	BoNT-F LC inh inconclusive
CCOc1cc(C2NC(=O)NC(C)=C2C(=O)NCc2ccccc2)c(Cl)cc1O (stereo not drawn)	Bead autofluor 20868
COc1ccccc1N1CCN(S(=O)(=O)c2cccc(F)c2)CC1	Bead autofluor 22849
Cc1c(CCC(=O)O)c(=O)n2c([nH]c3ccccc32)c1C#N	Bead autofluor 20757
COCCn1c(SCC(=O)Nc2ccc3c(c2)OCCO3)nnc1-c1c[nH]c2ccccc12	Bead autofluor 22982
CC(C)N1C(=O)CCC1C(=O)NC1CCCC1 (stereo not drawn)	Bead autofluor 20690
CCn1c(SCC(=O)Nc2ccc(C)cc2)nnc1-c1ccc(O)cc1	Bead autofluor 17034
CCOC(=O)Cn1nc(C)n(-c2c(C)cccc2C)c1=O	none
CCN1CCCc2cc(CCNC(=O)c3ccc(Br)o3)ccc21	PriA SSB inh active! (no result: Anthrax LF inh2, Bead autofluor, BoNT-F LC inh, BoNT A protease)
O=C1C2ON(c3ccccc3)C(c3ccncc3)C2C(=O)N1c1ccc(N2CCOCC2)cc1 (stereo not drawn)	none
CC1=C(C(=O)NCc2ccccc2)C(c2ccccc2OCC(N)=O)NC(=O)N1 (stereo not drawn)	none
CCn1c(Cc2ccccc2)nnc1SCC(=O)Nc1ccc(C)cc1	none
O=C(c1ccco1)n1c(=S)nc2ccccn21	Bead autofluor 22668
COc1ccc(NS(=O)(=O)c2cccc(C(=O)NCC(c3ccccc3OC)N3CCCC3)c2)cc1 (stereo not drawn)	none
CCc1cccc2sc(N(CCCN3CCOCC3)C(=O)c3ccc4c(c3)OCCO4)nc12	PriA SSB inh 28 (no result: Anthrax LF inh2, Bead autofluor, BoNT-F LC inh, BoNT A protease)
CCOC(=O)N1CCN(Cc2ccc(O)c3ncccc23)CC1	PriA SSB inh 88 (no result: Anthrax LF inh2, Bead autofluor, BoNT-F LC inh, BoNT A protease)
Cn1c(SCC(=O)N2CCc3ccccc3C2)nnc1-c1ccncc1	none
CCOC(=O)c1c(N)sc(C(=O)N(C)C)c1CN1CCOCC1	Bead autofluor 20070
C=CCOc1ccc2nc(NC(=O)OC)[nH]c2c1	Bead autofluor 23127
CCCN1CCCc2cc(CCNC(=O)C(=O)NCC)ccc21	none (no result: Anthrax LF inh2, Bead autofluor, BoNT-F LC inh, BoNT A protease)
COc1ccccc1N1CCN(CCNC(=O)C(=O)Nc2ccc(F)cc2)CC1	none (no result: Anthrax LF inh2, Bead autofluor, BoNT-F LC inh, BoNT A protease)
CCCCCCCOc1ccc(OC(=O)c2cccc(C(=O)OC)n2)cc1	none (no result: Anthrax LF inh2, Bead autofluor, BoNT-F LC inh, BoNT A protease)
CC1=C(C#N)C(NC(=O)C2CC2)(C(F)(F)F)C(=O)N1 (stereo not drawn)	none
Cn1nc(C(=O)NCc2ccc(F)cc2)c2ccccc2c1=O	Bead autofluor 22634
CSc1ccccc1C(=O)NC1CCCC1	none
CCOC(=O)C1CCN(Cc2ccc(F)c(F)c2)CC1	none
Cc1cc(NC(=O)CSc2nnc(-c3ccccc3)c3sc(C)nc23)no1	none (no result: Anthrax LF inh2, Bead autofluor, BoNT-F LC inh, BoNT A protease)
CCC(=O)Nc1ccc(C(=O)N/N=C/c2ccccc2[N+](=O)[O-])cc1	Bead autofluor 23894 (no result: PriA SSB inh)
COC(=O)c1ccc(C(=O)OC)c(NC(=O)c2cnc3n(c2=O)CCS3)c1	Bead autofluor 16274, BoNT A protease inconclusive
CCSc1ccc(NC(=O)c2cccc(F)c2)nn1	none (no result: Anthrax LF inh2, Bead autofluor, BoNT-F LC inh, BoNT A protease)
O=C(c1ccc(Cl)cc1)C1CCN(C(=O)N2CCOCC2)CC1	Bead autofluor 19889
O=C(CC=NOCc1ccc([N+](=O)[O-])cc1)Nc1ccccc1	none (no result: Anthrax LF inh2, Bead autofluor, BoNT-F LC inh, BoNT A protease)
COc1cc(-c2nnc(NC(=O)/C=C/c3ccccc3Cl)o2)cc(OC)c1OC	none (no result: Anthrax LF inh2, Bead autofluor, BoNT-F LC inh, BoNT A protease)
CCN(CC)C(=O)Cn1cc(C(=O)C(=O)Nc2ccccc2SC)c2ccccc21	none (no result: Anthrax LF inh2, Bead autofluor, BoNT-F LC inh, BoNT A protease)
CC(C)c1ccc(OCC(=O)N(CC(F)(F)F)C2CCOCC2)cc1	none (no result: Anthrax LF inh2, Bead autofluor, BoNT-F LC inh, BoNT A protease)
O=S(=O)(NCCCn1ccnc1)c1cccc2cnccc12	PriA SSB inh 41 (no result: Anthrax LF inh2, Bead autofluor, BoNT-F LC inh, BoNT A protease)
COc1ccc(N2CC(C(=O)NCCCN3CCOCC3)CC2=O)cc1 (stereo not drawn)	Bead autofluor 23842
NC(=O)COC(=O)c1cc(=O)[nH]c2ccccc12	none
Cc1ccc(NC(=O)C(=O)NC[C@@H](c2ccc(F)cc2)N2CCN(C)CC2)cc1C	none (no result: Anthrax LF inh2, Bead autofluor, BoNT-F LC inh, BoNT A protease)
COc1ccc(CCNC(=O)C2CCC(=O)N2Cc2ccccc2Cl)cc1OC (stereo not drawn)	none
Cc1c(NC(=O)c2cc(-n3cnnc3)ccc2Cl)cccc1-c1nc2ccccc2s1	Bead autofluor 22973

Screening results deposited in PubChem BioAssay by several laboratories.
